Unmarked numbers belong to inactive results. For some of these results: Measured potencies and affinities stand elsewhere. Calls of active or inactive are those of the source. How the calls were made is not given here.

The source of these data is PubChem BioAssay (NCATS).

The conditions of experiment [1]: Ebola virus entry assay, green fluorescence channel.
For experiment [2] the following is noted: Ebola virus entry assay, ratio channel.
For experiment [3] the following is noted: Ebola virus entry assay, green channel fluorescence.
For experiment [4] the following is noted: Ebola virus entry assay, reporter ratio channel; AC50: Channel type: primary unless noted; outcome: Channel type: primary unless noted.
Wherever efficacy is given: 0% is about no effect.

For the compound `Cc1ccc(C(=O)c2ccc(CC(=O)O)n2C)cc1`, the efficacy in experiment [1] is 11.5%. Also, the result in experiment [2], in experiment [3] and in experiment [4] was inactive.
On to `N#CCC(=O)NN`, for which, in experiment [1], the efficacy is -12.5%. The result in experiment [2], in experiment [3] and in experiment [4] was inactive.
With `COc1cc2c(cc1OC)CN(C(=O)[C@H](C)N[C@@H](CCc1ccccc1)C(=O)O)[C@H](C(=O)O)C2`, the efficacy in experiment [1] was -27.9%. Moreover, the outcome in experiment [2], in experiment [3] and in experiment [4] was inactive.
As for `CC(NN)c1ccccc1` (stereo unspecified), the efficacy in experiment [1] is -30%. Also, the outcome in experiment [2], in experiment [3] and in experiment [4] was inactive.
Regarding `NS(=O)(=O)c1cc2c(cc1Cl)NC(C(Cl)Cl)NS2(=O)=O` (stereo unspecified), in experiment [1], the efficacy is -21%. Besides, the result in experiment [2], in experiment [3] and in experiment [4] was inactive.
For the compound `Nc1ccc(S(=O)(=O)NCc2ccccc2)cc1`, in experiment [1], the efficacy was 27.6%. Besides, the outcome in experiment [2], in experiment [3] and in experiment [4] was inactive.
Turning to `C[C@H]1O[C@@H](n2cc(F)c(=O)[nH]c2=O)[C@H](O)[C@@H]1O`, the efficacy in experiment [1] was -18.2%. The result in experiment [2], in experiment [3] and in experiment [4] was inactive.
Regarding `CCN1CCN(C(=O)N[C@@H](C(=O)N[C@@H]2C(=O)N3[C@@H]2SC(C)(C)[C@H]3C(=O)O)c2ccccc2)C(=O)C1=O`, the efficacy in experiment [1] is -32.7%. Besides, the outcome in experiment [2], in experiment [3] and in experiment [4] was inactive.
On to `CN1CCN(c2c(F)cc3c(=O)c(C(=O)O)cn4c3c2SCC4)CC1`, for which, in experiment [1], the efficacy is -11.6%. Besides, the result in experiment [2], in experiment [3] and in experiment [4] was inactive.
In the case of `COc1nccnc1NS(=O)(=O)c1ccc(N)cc1`, the efficacy in experiment [1] is -13.7%. Further, the outcome in experiment [2], in experiment [3] and in experiment [4] was inactive.
In the case of `CCCCCCCCCCCCSCCOCCO`, the efficacy in experiment [1] is -41.3%. Besides, the result in experiment [2], in experiment [3] and in experiment [4] was inactive.
On to `CC(C)Cc1ccc(CC(=O)O)cc1`, for which, in experiment [1], the efficacy is -19.8%. In addition, the outcome in experiment [2], in experiment [3] and in experiment [4] was inactive.
With `O=c1cc(O)c(Cl)c[nH]1`, in experiment [1], the efficacy was -17.7%. Besides, the outcome in experiment [2], in experiment [3] and in experiment [4] was inactive.
For the compound `NCCS(=O)(=O)O`, the efficacy in experiment [1] is 39.2%. Besides, the result in experiment [2], in experiment [3] and in experiment [4] was inactive.
For `Cc1ncc(CO)c(C=O)c1O`, the efficacy in experiment [1] was -24.1%. Further, the outcome in experiment [2], in experiment [3] and in experiment [4] was inactive.
As to `CCN(Cc1ccncc1)C(=O)C(CO)c1ccccc1` (stereo unspecified), the efficacy in experiment [1] was -24.3%. In addition, the result in experiment [2], in experiment [3] and in experiment [4] was inactive.
`Cc1ncc([N+](=O)[O-])n1CC(O)CCl` (stereo unspecified): the efficacy in experiment [1] was -16.3%. In addition, the result in experiment [2], in experiment [3] and in experiment [4] was inactive.
For the compound `O=C1OC2(c3ccccc31)c1cc(Br)c(O)c(Br)c1Oc1c2cc(Br)c(O)c1Br`, in experiment [1], the efficacy was 23.8%. In addition, the result in experiment [2], in experiment [3] and in experiment [4] was inactive.
Turning to `O=C1c2c(O)cccc2Cc2cccc(O)c21`, the efficacy in experiment [1] was -17.8%. Further, the result in experiment [2], in experiment [3] and in experiment [4] was inactive.
In the case of `c1ccc2sc(SSc3nc4ccccc4s3)nc2c1`, the efficacy in experiment [1] is -14.3%. Besides, the outcome in experiment [2], in experiment [3] and in experiment [4] was inactive.
With `CC(C)(C)c1cc(C=O)cc(C(C)(C)C)c1O`, the efficacy in experiment [1] is 23.6%. Also, the outcome in experiment [2], in experiment [3] and in experiment [4] was inactive.
For the compound `Cc1ncc(CO)c(CO)c1O`, the efficacy in experiment [1] is -13.2%. Also, the result in experiment [2], in experiment [3] and in experiment [4] was inactive.
`CC1(C)OC(=O)NC1=O`: the efficacy in experiment [1] was 15.4%. Further, the result in experiment [2], in experiment [3] and in experiment [4] was inactive.
On to `CC(C)CCOC(=O)c1ccc(N(C)C)cc1`, for which the efficacy in experiment [1] was -19.6%. Also, the result in experiment [2], in experiment [3] and in experiment [4] was inactive.
As for `CC(=O)N(CC(O)CO)c1c(I)c(C(=O)NCCO)c(I)c(C(=O)NCC(O)CO)c1I` (stereo unspecified), in experiment [1], the efficacy was -10.6%. Further, the result in experiment [2], in experiment [3] and in experiment [4] was inactive.
Consider `Cc1c(N(C)CS(=O)(=O)O)c(=O)n(-c2ccccc2)n1C`, for which the efficacy in experiment [1] was -26.4%. In addition, the result in experiment [2], in experiment [3] and in experiment [4] was inactive.
As for `Cc1ncc(CO)c(CN)c1O`, the efficacy in experiment [1] is -11.8%. The result in experiment [2], in experiment [3] and in experiment [4] was inactive.
As for `C/C=C1\[C@H]2C=C(C)C[C@]1(N)c1ccc(=O)[nH]c1C2`, the efficacy in experiment [1] is 25.8%. For the same compound, the result in experiment [2], in experiment [3] and in experiment [4] was inactive.
With `CCC(C(=O)NC(=O)NC(C)=O)c1ccccc1` (stereo unspecified), the efficacy in experiment [1] is -14.5%. The outcome in experiment [2], in experiment [3] and in experiment [4] was inactive.
For `NC(=O)N[C@@H](CCC(=O)O)C(=O)O`, in experiment [1], the efficacy was -11.5%. The outcome in experiment [2], in experiment [3] and in experiment [4] was inactive.
Turning to `Cc1ncc([N+](=O)[O-])n1CC(C)O` (stereo unspecified), in experiment [1], the efficacy is -13.9%. Moreover, the result in experiment [2], in experiment [3] and in experiment [4] was inactive.
As to `Cc1ccc(C(C)C)c(O)c1`, in experiment [1], the efficacy is -16.9%. In addition, the result in experiment [2], in experiment [3] and in experiment [4] was inactive.
Take `CCN(CC)CCNC(=O)c1ccc(N)cc1`: in experiment [1], the efficacy was -17.1%. For the same compound, the outcome in experiment [2], in experiment [3] and in experiment [4] was inactive.
Broadly, the AC50 is the midpoint of the concentration-response curve, whichever way the signal moves. `CN1CC[C@]23c4c5ccc(O)c4O[C@H]2[C@@H](O)C=C[C@H]3[C@H]1C5`: the efficacy in experiment [1] was 19.5%. In addition, the result in experiment [2] and in experiment [3] was inactive. Also, the AC50 in experiment [4] is 35.5 µM (active).
